# Reference: PubChem BioAssay (NCI)
# Compounds without any hit were thinned out: in the full panel of roughly 79,000, 15% have a hit. A number with no mark means an inactive call. Calls of active or inactive are those of the source. Rule as the data show it: active = growth inhibition above about 70%; inactive = the rest.
# Columns and labels:
# [1] = NCI Yeast Anticancer Drug Screen. Data for the rad52 strain (AID 147);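 also: 0% = growth of vehicle-treated control cultures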; settings: S. cerevisiae rad52 mutant growth inhibition, active compounds read high
# How it was run: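 The repair-mutant yeast strain was incubated with compounds, then growth was read and inhibition derived relative to vehicle.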
# [2] = NCI Yeast Anticancer Drug Screen. Data for the wt1 strain (AID 149);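 also: 0% = growth of vehicle-treated wt1 cultures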; settings: S. cerevisiae wt1 strain (SPY 50644) growth inhibition, active compounds read high
# How it was run: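 wt1 yeast, compound-treated; % growth inhibition vs vehicle control.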
# [3] = NCI Yeast Anticancer Drug Screen. Data for the rad50EPP+ strain (AID 151);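 also: 0% = growth of vehicle-treated control cultures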; settings: S. cerevisiae rad50 mutant strain, active compounds read high
# How it was run: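 Vehicle-normalised growth inhibition; rad50EPP+ yeast strain, altered in DNA damage repair, compound-treated.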
# [4] = NCI Yeast Anticancer Drug Screen. Data for the rad50 strain (AID 155);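 also: 0% = growth of vehicle-only cultures of the same strain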; settings: S. cerevisiae rad50 strain growth inhibition, active compounds read high
# How it was run: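 Genetically altered yeast (DNA repair pathway); compound treatment; growth inhibition vs vehicle ctrl.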
# [5] = NCI Yeast Anticancer Drug Screen. Data for the mec2-1 strain (AID 157); settings: S. cerevisiae mec2-1 strain, active compounds read high
# How it was run: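 Mutant yeast (mec2-1) grown with compound; growth inhibition relative to vehicle control reported.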
# [6] = NCI Yeast Anticancer Drug Screen. Data for the rad14 strain (AID 159);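 also: 0% = growth of vehicle-treated control cultures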; settings: S. cerevisiae rad14 strain growth inhibition, active compounds read high
# How it was run: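 Test compounds were applied to a repair-deficient yeast strain. Its growth was then compared with that of cultures given vehicle alone, and inhibition was expressed relative to those controls.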
# [7] = NCI Yeast Anticancer Drug Screen. Data for the sgs1 mgt1 strain (AID 161);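 also: 0% = growth of cultures given vehicle only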; settings: S. cerevisiae sgs1 mgt1 strain, active compounds read high
# How it was run: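 Yeast cells carrying a defined DNA-repair defect were exposed to test compounds. Growth inhibition was measured relative to vehicle-treated controls.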
# [8] = NCI Yeast Anticancer Drug Screen. Data for the cln2 rad14 strain (AID 165);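 also: 0% = growth equal to vehicle treated cultures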; settings: S. cerevisiae cln2 rad14 strain, active compounds read high
# How it was run: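 Readout is yeast growth inhibition versus vehicle-treated controls, using a strain with cln2 and rad14 alterations exposed to compound.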
# [9] = NCI Yeast Anticancer Drug Screen. Data for the bub3 strain (AID 167); settings: S. cerevisiae bub3 mutant strain, active compounds read high
# How it was run: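 Yeast carrying a defined mutation is treated with each compound, and growth is compared with that of vehicle-exposed cells to give inhibition.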
# [10] = NCI Yeast Anticancer Drug Screen. Data for the mlh1 strain (AID 171);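 also: 0% = growth of vehicle-treated control cultures of the same strain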; settings: S. cerevisiae mlh1 strain growth inhibition, active compounds read high
# How it was run: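 Measured: yeast growth. Reference: vehicle-treated controls. Organism: strain with a defined alteration affecting DNA damage repair or cell cycle control, treated with compound.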
# [11] = NCI Yeast Anticancer Drug Screen. Data for the sgs1 strain (AID 173);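 also: 0% = growth of vehicle-only control cultures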; settings: S. cerevisiae sgs1 mutant, active compounds read high
# How it was run: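 Each compound was added to cultures of the altered yeast strain. Growth was recorded, and inhibition was derived by comparison with vehicle controls.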
# [12] = NCI Yeast Anticancer Drug Screen. Data for the mlh1 rad18 strain (AID 175); settings: S. cerevisiae mlh1 rad18 strain growth inhibition, active compounds read high
# How it was run: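 Genetically defined yeast (DNA repair-deficient) exposed to compounds; growth inhibition determined relative to vehicle.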
# [13] = NCI Yeast Anticancer Drug Screen. Data for the rad18 strain (AID 177); settings: S. cerevisiae rad18 mutant growth inhibition, active compounds read high
# How it was run: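 Vehicle-treated cultures served as the baseline for scoring compound-induced growth inhibition in DNA-repair-mutant yeast.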
# [14] = NCI Yeast Anticancer Drug Screen. Data for the CLN2oe strain (AID 163);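 also: 0% = growth of vehicle-only control cultures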; settings: S. cerevisiae CLN2oe strain, active compounds read high
# How it was run: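 Compounds are applied to yeast harbouring a defined cell-cycle control change; reduced growth compared with vehicle-treated controls gives the value.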
# [15] = NCI Yeast Anticancer Drug Screen. Data for the wt2 strain (AID 169);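 also: 0% = growth of vehicle-treated yeast cultures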; settings: S. cerevisiae wt2 strain growth inhibition, active compounds read high
# How it was run: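 Against vehicle-treated controls, the growth of yeast exposed to each compound was compared, and the inhibition was recorded.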
# [16] = at 5.0 µM (retest, dose inferred, filed as 0.5)
# [17] = at 50.0 µM (retest, dose inferred, filed as 5.0)
structure (smiles),measurement,setting,value
Cc1ccc(S(=O)(=O)N(C)c2ccc(Cl)cc2C2=NCCc3ccccc32)cc1,growth inhibition,[1]; at 1.2 µM,2%
same,growth inhibition,[1]; at 3.7 µM,-8%
same,growth inhibition,[1]; at 11.0 µM,-6%
same,growth inhibition,[1]; at 33.0 µM,3%
same,growth inhibition,[1]; at 100.0 µM,95% (active)
same,growth inhibition,[2]; at 1.2 µM,-2%
same,growth inhibition,[2]; at 3.7 µM,-19%
same,growth inhibition,[2]; at 11.0 µM,-12%
same,growth inhibition,[2]; at 33.0 µM,-6%
same,growth inhibition,[2]; at 100.0 µM,95% (active)
same,growth inhibition,[3]; at 1.2 µM,-8%
same,growth inhibition,[3]; at 3.7 µM,-9%
same,growth inhibition,[3]; at 11.0 µM,-14%
same,growth inhibition,[3]; at 33.0 µM,-9%
same,growth inhibition,[3]; at 100.0 µM,-8%
same,growth inhibition,[4]; at 1.2 µM,0%
same,growth inhibition,[4]; at 3.7 µM,5%
same,growth inhibition,[4]; [16],47%
same,growth inhibition,[4]; at 11.0 µM,11%
same,growth inhibition,[4]; at 33.0 µM,3%
same,growth inhibition,[4]; [17],56%
same,growth inhibition,[4]; at 50.0 µM,89% (active)
same,growth inhibition,[4]; at 100.0 µM,94% (active)
same,growth inhibition,[5]; at 1.2 µM,-7%
same,growth inhibition,[5]; at 3.7 µM,-26%
same,growth inhibition,[5]; [16],39%
same,growth inhibition,[5]; at 11.0 µM,-18%
same,growth inhibition,[5]; at 33.0 µM,-3%
same,growth inhibition,[5]; [17],61%
same,growth inhibition,[5]; at 50.0 µM,91.7% (active)
same,growth inhibition,[5]; at 100.0 µM,95% (active)
same,growth inhibition,[6]; at 1.2 µM,-23%
same,growth inhibition,[6]; at 3.7 µM,-40%
same,growth inhibition,[6]; at 11.0 µM,-28%
same,growth inhibition,[6]; at 33.0 µM,-15%
same,growth inhibition,[6]; at 100.0 µM,94% (active)
same,growth inhibition,[7]; [16],7%
same,growth inhibition,[7]; [17],94% (active)
same,growth inhibition,[7]; at 50.0 µM,93.1% (active)
same,growth inhibition,[8]; [16],51%
same,growth inhibition,[8]; [17],98% (active)
same,growth inhibition,[8]; at 50.0 µM,90% (active)
same,growth inhibition,[9]; at 1.2 µM,-16%
same,growth inhibition,[9]; at 3.7 µM,-9%
same,growth inhibition,[9]; [16],52%
same,growth inhibition,[9]; at 11.0 µM,1%
same,growth inhibition,[9]; at 33.0 µM,7%
same,growth inhibition,[9]; [17],95% (active)
same,growth inhibition,[9]; at 50.0 µM,91.6% (active)
same,growth inhibition,[9]; at 100.0 µM,95% (active)
same,growth inhibition,[10]; at 1.2 µM,-21%
same,growth inhibition,[10]; at 3.7 µM,-21%
same,growth inhibition,[10]; at 11.0 µM,-17%
same,growth inhibition,[10]; at 33.0 µM,14%
same,growth inhibition,[10]; at 100.0 µM,96% (active)
same,growth inhibition,[11]; at 1.2 µM,-15%
same,growth inhibition,[11]; at 3.7 µM,-20%
same,growth inhibition,[11]; at 11.0 µM,-11%
same,growth inhibition,[11]; at 33.0 µM,6%
same,growth inhibition,[11]; at 100.0 µM,93% (active)
same,growth inhibition,[12]; [16],45%
same,growth inhibition,[12]; [17],55%
same,growth inhibition,[12]; at 50.0 µM,90.4% (active)
same,growth inhibition,[13]; at 1.2 µM,-13%
same,growth inhibition,[13]; at 3.7 µM,-12%
same,growth inhibition,[13]; at 11.0 µM,-18%
same,growth inhibition,[13]; at 33.0 µM,-11%
same,growth inhibition,[13]; at 100.0 µM,94% (active)
Cc1ccc(CNc2ccc(Br)cc2)cc1,growth inhibition,[1]; at 1.2 µM,5%
same,growth inhibition,[1]; at 3.7 µM,7%
same,growth inhibition,[1]; at 11.0 µM,18%
same,growth inhibition,[1]; at 33.0 µM,66%
same,growth inhibition,[1]; at 100.0 µM,88% (active)
same,growth inhibition,[2]; at 1.2 µM,-29%
same,growth inhibition,[2]; at 3.7 µM,-28%
same,growth inhibition,[2]; at 11.0 µM,-27%
same,growth inhibition,[2]; at 33.0 µM,24%
same,growth inhibition,[2]; at 100.0 µM,82% (active)
same,growth inhibition,[3]; at 1.2 µM,-10%
same,growth inhibition,[3]; at 3.7 µM,-11%
same,growth inhibition,[3]; at 11.0 µM,-4%
same,growth inhibition,[3]; at 33.0 µM,14%
same,growth inhibition,[3]; at 100.0 µM,64%
same,growth inhibition,[4]; at 1.2 µM,17%
same,growth inhibition,[4]; at 3.7 µM,6%
same,growth inhibition,[4]; [16],61%
same,growth inhibition,[4]; at 11.0 µM,16%
same,growth inhibition,[4]; at 33.0 µM,67%
same,growth inhibition,[4]; [17],89% (active)
same,growth inhibition,[4]; at 50.0 µM,62.8%
same,growth inhibition,[4]; at 100.0 µM,82% (active)
same,growth inhibition,[5]; at 1.2 µM,1%
same,growth inhibition,[5]; at 3.7 µM,2%
same,growth inhibition,[5]; [16],63%
same,growth inhibition,[5]; at 11.0 µM,17%
same,growth inhibition,[5]; at 33.0 µM,66%
same,growth inhibition,[5]; [17],90% (active)
same,growth inhibition,[5]; at 50.0 µM,76.7% (active)
same,growth inhibition,[5]; at 100.0 µM,93% (active)
same,growth inhibition,[6]; at 1.2 µM,-17%
same,growth inhibition,[6]; at 3.7 µM,-18%
same,growth inhibition,[6]; at 11.0 µM,-2%
same,growth inhibition,[6]; at 33.0 µM,71% (active)
same,growth inhibition,[6]; at 100.0 µM,92% (active)
same,growth inhibition,[7]; [16],-19%
same,growth inhibition,[7]; [17],94% (active)
same,growth inhibition,[14]; at 1.2 µM,-9%
same,growth inhibition,[14]; at 3.7 µM,11%
same,growth inhibition,[14]; at 11.0 µM,6%
same,growth inhibition,[14]; at 33.0 µM,34%
same,growth inhibition,[14]; at 100.0 µM,81% (active)
same,growth inhibition,[8]; [16],61%
same,growth inhibition,[8]; [17],97% (active)
same,growth inhibition,[9]; at 1.2 µM,-7%
same,growth inhibition,[9]; at 3.7 µM,11%
same,growth inhibition,[9]; [16],32%
same,growth inhibition,[9]; at 11.0 µM,26%
same,growth inhibition,[9]; at 33.0 µM,63%
same,growth inhibition,[9]; [17],94% (active)
same,growth inhibition,[9]; at 100.0 µM,91% (active)
same,growth inhibition,[15]; at 1.2 µM,-31%
same,growth inhibition,[15]; at 3.7 µM,-30%
same,growth inhibition,[15]; at 11.0 µM,-13%
same,growth inhibition,[15]; at 33.0 µM,35%
same,growth inhibition,[15]; at 100.0 µM,87% (active)
same,growth inhibition,[10]; at 1.2 µM,-32%
same,growth inhibition,[10]; at 3.7 µM,-31%
same,growth inhibition,[10]; at 11.0 µM,-21%
same,growth inhibition,[10]; at 33.0 µM,40%
same,growth inhibition,[10]; at 100.0 µM,85% (active)
same,growth inhibition,[11]; at 1.2 µM,-17%
same,growth inhibition,[11]; at 3.7 µM,-17%
same,growth inhibition,[11]; at 11.0 µM,-15%
same,growth inhibition,[11]; at 33.0 µM,34%
same,growth inhibition,[11]; at 100.0 µM,72% (active)
same,growth inhibition,[12]; [16],28%
same,growth inhibition,[12]; [17],77% (active)
same,growth inhibition,[12]; at 50.0 µM,60.2%
same,growth inhibition,[13]; at 1.2 µM,-6%
same,growth inhibition,[13]; at 3.7 µM,-15%
same,growth inhibition,[13]; at 11.0 µM,-7%
same,growth inhibition,[13]; at 33.0 µM,49%
same,growth inhibition,[13]; at 100.0 µM,77% (active)
COc1cc(N(C)C)ccc1/C=C\c1ccnc2ccccc12,growth inhibition,[1]; at 1.2 µM,-5%
same,growth inhibition,[1]; at 3.7 µM,-7%
same,growth inhibition,[1]; at 11.0 µM,-6%
same,growth inhibition,[1]; at 33.0 µM,-5%
same,growth inhibition,[1]; at 100.0 µM,-10%
same,growth inhibition,[2]; at 1.2 µM,-5%
same,growth inhibition,[2]; at 3.7 µM,-7%
same,growth inhibition,[2]; at 11.0 µM,-7%
same,growth inhibition,[2]; at 33.0 µM,-9%
same,growth inhibition,[2]; at 100.0 µM,-7%
same,growth inhibition,[3]; at 1.2 µM,-2%
same,growth inhibition,[3]; at 3.7 µM,-2%
same,growth inhibition,[3]; at 11.0 µM,10%
same,growth inhibition,[3]; at 33.0 µM,16%
same,growth inhibition,[3]; at 100.0 µM,12%
same,growth inhibition,[4]; at 1.2 µM,-5%
same,growth inhibition,[4]; at 3.7 µM,-7%
same,growth inhibition,[4]; [16],-10%
same,growth inhibition,[4]; at 11.0 µM,-3%
same,growth inhibition,[4]; at 33.0 µM,-1%
same,growth inhibition,[4]; [17],-10%
same,growth inhibition,[4]; at 50.0 µM,2.3%
same,growth inhibition,[4]; at 100.0 µM,1%
same,growth inhibition,[5]; at 1.2 µM,-4%
same,growth inhibition,[5]; at 3.7 µM,-7%
same,growth inhibition,[5]; [16],-11%
same,growth inhibition,[5]; at 11.0 µM,-8%
same,growth inhibition,[5]; at 33.0 µM,-4%
same,growth inhibition,[5]; [17],-19%
same,growth inhibition,[5]; at 50.0 µM,-8.75%
